Molecules are shown by their SMILES. Records with an inconclusive call do not appear. Where a structure was tested more than once in an assay, its records may differ in their call. Calls of active or inactive are those of the source. Unless noted, calls follow the shape of the dose curve; as a rule, active = well fitted curve in the direction sought with a large enough effect in the repeat runs; inconclusive = weak or mixed curves; inactive = no such curve, though single readings can be large; an effect the other way counts as inactive or inconclusive.

From PubChem BioAssay (Tox21) come the findings set out here.

A short description of test [1]: qHTS assay to identify small molecule agonists of the sonic hedgehog signaling (Shh) pathway (AID 1259368; calls by dose curve;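 also: NIH/3T3-derived 3T3Gli1-Luc cells carrying a stable Gli1-driven firefly luciferase reporter; series mostly up to about 92 µM; nearly all actives have a fitted effect of over 15% in size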). The method in brief: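 Stable NIH/3T3 Gli1-Luc reporter clone; 24 hr cpd exposure after a 4 hr settling period; luminescence endpoint.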
In general terms: In qHTS, concentration-response curves come from the screen itself.

Test [2] in a line: qHTS assay to identify small molecule antagonists of the sonic hedgehog signaling (Shh) pathway (AID 1259369; calls by dose curve; also: nearly all actives have a fitted effect of over 45% in size; also: potency is read from the fitted curve at half-maximal effect). An outline of the steps: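 Gli1 transcriptional reporter (firefly Luc) in NIH/3T3 background, conditioned-medium activated. 24hr exposure, luminescence endpoint.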
A short description of test [3]: qHTS assay to identify small molecule agonists of the androgen receptor (AR) signaling pathway in the presence of an antagonist - cell viability counter screen (AID 1259379).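 Also: MDA-kb2 human breast cancer cells carrying an MMTV luciferase reporter; series mostly up to about 92 µM; nearly all actives have a fitted effect of over 25% in size.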 The method in brief:
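Counter screen for cell viability run in parallel with the AR agonist-mode luciferase assay. MDA-kb2 cells were co-treated with nilutamide (3.0uM final) and compounds, then incubated 16 hr at 37C, and CellTiter-Fluor fluorescence was measured.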

The nature of test [4]: qHTS assay to identify small molecule agonists of the estrogen receptor beta (ER-beta) signaling pathway - cell viability counter screen (AID 1259380). Also: nearly all actives have a fitted effect of over 30% in size. Also: potency is read from the fitted curve at half-maximal effect. An outline of the steps: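 In this qHTS counter screen, HEK293T cells carrying an ER-beta/UAS beta-lactamase reporter, grown in 2% charcoal-stripped FBS, received compound for 16 hr; ATP-based CellTiter-Glo luminescence was then read after 30 min at room temperature.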

In test [5] the target is Androgen receptor (Homo sapiens) (UniProt P10275). Description: qHTS assay to identify small molecule agonists of the androgen receptor (AR) signaling pathway in the presence of an antagonist (AID 1259381; calls by dose curve; also: nearly all actives have a fitted effect of over 15% in size). The method in brief: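 AR antagonist background: nilutamide 3.0uM final. Cell line: MDA-kb2, MMTV-driven luciferase, responsive to both AR and GR. Exposure 16hr, 37C, no CO2; ONE-Glo luminescence.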
Chain of Androgen receptor (Homo sapiens) (P10275 whole entry, looked up): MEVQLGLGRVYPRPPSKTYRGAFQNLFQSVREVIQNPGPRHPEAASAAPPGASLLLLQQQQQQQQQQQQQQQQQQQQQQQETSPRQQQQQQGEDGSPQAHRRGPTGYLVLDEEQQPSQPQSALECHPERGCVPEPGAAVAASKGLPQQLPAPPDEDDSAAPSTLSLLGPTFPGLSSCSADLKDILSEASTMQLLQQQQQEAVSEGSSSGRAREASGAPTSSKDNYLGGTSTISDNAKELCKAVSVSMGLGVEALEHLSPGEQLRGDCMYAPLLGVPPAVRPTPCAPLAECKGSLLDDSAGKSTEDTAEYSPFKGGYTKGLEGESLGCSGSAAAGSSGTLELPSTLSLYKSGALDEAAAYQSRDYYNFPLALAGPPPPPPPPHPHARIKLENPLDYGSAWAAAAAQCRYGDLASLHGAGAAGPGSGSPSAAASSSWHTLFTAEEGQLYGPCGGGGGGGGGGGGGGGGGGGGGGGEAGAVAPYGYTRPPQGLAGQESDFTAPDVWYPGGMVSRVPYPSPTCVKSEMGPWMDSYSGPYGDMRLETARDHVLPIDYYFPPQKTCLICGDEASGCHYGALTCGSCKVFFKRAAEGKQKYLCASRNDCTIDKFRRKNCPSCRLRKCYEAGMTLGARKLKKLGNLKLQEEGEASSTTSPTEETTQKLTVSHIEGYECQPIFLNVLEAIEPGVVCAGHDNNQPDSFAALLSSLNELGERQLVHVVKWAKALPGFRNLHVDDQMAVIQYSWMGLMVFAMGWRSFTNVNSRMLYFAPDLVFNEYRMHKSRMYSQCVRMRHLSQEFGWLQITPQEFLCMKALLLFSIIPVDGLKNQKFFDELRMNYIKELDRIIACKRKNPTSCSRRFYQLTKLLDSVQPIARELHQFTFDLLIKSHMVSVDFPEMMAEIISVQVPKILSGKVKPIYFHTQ

Test [6] is described as follows: qHTS assay to identify small molecule agonists or antagonists of the thyroid stimulating hormone receptor (TSHR) signaling pathway - wild type cell line counter screen (AID 1259384; calls by dose curve). An outline of the steps: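 Wild-type Hek293 cells, 800/well, 18 h at 37C, then compound with Ro20-1724 for 30 min RT. cAMP by HTRF (cAMP-d2/anti-cAMP cryptate), 1 h RT, fluorescence read. 15 concentrations, triplicates.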

In test [7] the target is Thyrotropin receptor (Homo sapiens) (UniProt P16473). Description: qHTS assay to identify small molecule antagonists of the thyroid stimulating hormone receptor (TSHR) signaling pathway (AID 1259385; calls by dose curve; also: nearly all actives have a fitted effect of over 20% in size). The method in brief:
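TSHR-HEK293 cells (800/well) plated 18 h, then compounds with Ro20-1724 and TSH at 1.5 ng/mL final, 30 min at room temperature. cAMP quantified by HTRF (cAMP-d2/anti-cAMP-cryptate, 1 h); 15 concentrations in triplicate.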

A short description of test [8]: qHTS assay to identify small molecule agonists of the estrogen receptor alpha (ER-alpha) signaling pathway in the presence of an antagonist - cell viability counter screen (AID 1259386).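 Also: series mostly up to about 92 µM; cells exposed to compounds for 22 h at 37 °C before the viability read; nearly all actives have a fitted effect of over 30% in size.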 An outline of the steps: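 Steps: 5-day stripped-FBS culture; seed and incubate 24hr; add ICI-182,780 (10.0nM final); pin 15-point compound titration; incubate 22hr at 37C; add CellTiter-Fluor at 21hr; read fluorescence.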

Test [9] concerns the target Progesterone receptor (Homo sapiens) (UniProt P06401). Kind of test: qHTS assay to identify small molecule agonists of the progesterone receptor (PR) signaling pathway (AID 1346784; calls by dose curve; also: nearly all actives have a fitted effect of over 30% in size). The method in brief:
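HEK 293T PR-UAS-bla reporter cells, 2% charcoal-stripped FBS; 6 hr settle at 37C/5% CO2, compound (DMSO) 16 hr, LiveBLAzer B/G FRET substrate 2 hr RT, fluorescence intensity read.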

Test [10] shares this target. Kind of test: qHTS assay to identify small molecule antagonists of the progesterone receptor (PR) signaling pathway (AID 1346795; active = well fitted inhibition curve with a large enough effect in the signal ratio in the repeat runs, not every such curve was filed as active; the % refers to the signal ratio). An outline of the steps: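 Beta-lactamase reporter, HEK293T PR-UAS-bla line; 2% charcoal-stripped FBS; 6 hr pre-incubation, 37C/5% CO2. Compound + R5020 1 nM final, 16 hr. LiveBLAzer B/G FRET substrate, 2 hr RT; fluorescence intensity read.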

Test [11] can be described thus: qHTS assay to identify small molecule antagonists of the TGF-beta/Smad signaling pathway - cell viability counter screen (AID 1346824). Also: nearly all actives have a fitted effect of over 50% in size. The method in brief: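 SBE-bla HEK 293T cells, incubated overnight, then compound plus 0.25 ng/mL TGF-beta1 (stock added) for 5 hr at 37 C. Viability was read in the same wells by CellTiter-Glo luminescence after 30 min at room temperature.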

Test [12] in a line: qHTS assay to identify small molecule agonists of the TGF-beta/Smad signaling pathway - cell viability counter screen (AID 1346829). Also: top concentration of the series differs between compounds; nearly all actives have a fitted effect of over 45% in size. An outline of the steps: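 Same-well cytotoxicity: CellTiter-Glo added after the 2 hr room-temperature beta-lactamase substrate step, luminescence measured 30 min later; cells had 5 hr of compound at 37 C.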
A short description of test [13]: qHTS assay to identify small molecule agonists of the TGF-beta/Smad signaling pathway (AID 1346859; active = well fitted activation curve with a large enough effect in the signal ratio in the repeat runs, not every such curve was filed as active; the % refers to the signal ratio; also: series mostly up to about 77 µM). The method in brief:
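Read-out: fluorescence at 460 and 530 nm (405 nm excitation) after a 2 hr room-temperature incubation with beta-lactamase FRET substrate. SBE-bla HEK 293T cells had been treated with test compounds for 5 hr at 37 C.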

Test [14] addresses Thyrotropin-releasing hormone receptor (Homo sapiens) (UniProt P34981). Description: qHTS assay to identify small molecule antagonists of the thyrotropin-releasing hormone receptor (TRHR) signaling pathway (AID 1346877; active = well fitted inhibition curve with a large enough effect in the repeat runs, not every such curve was filed as active; also: series mostly up to about 51 µM). An outline of the steps:
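Human TRHR in HEK293 cells; inhibition of the intracellular calcium rise triggered by 1 nM TRH was followed by fluorescence over 3 min. Compounds were run at 15 concentrations, three replicates each.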

The target in test [15] is Estrogen receptor beta (Homo sapiens) (UniProt Q92731). Kind of test: qHTS assay to identify small molecule agonists of the estrogen receptor beta (ER-beta) signaling pathway (AID 1259377; active = well fitted activation curve with a large enough effect in the signal ratio in the repeat runs, not every such curve was filed as active; the % refers to the signal ratio). The method in brief:
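Beta-lactamase reporter readout: fluorescence of LiveBLAzer B/G FRET substrate after 2 h at room temperature, following 16 h compound treatment of ER-beta-UAS-bla HEK293T cells at 37C in 2% charcoal-stripped FBS medium.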

For test [16] the target is unchanged. Description: qHTS assay to identify small molecule antagonists of the estrogen receptor beta (ER-beta) signaling pathway (AID 1259378; active = well fitted inhibition curve with a large enough effect in the signal ratio in the repeat runs, not every such curve was filed as active; the % refers to the signal ratio). An outline of the steps: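 ER-beta-UAS-bla HEK293T cells in 2% charcoal-stripped FBS medium treated with compound plus 1nM final 17-beta-estradiol for 16 hr at 37C. Beta-lactamase reporter read by FRET substrate fluorescence after 2 hours at room temperature.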

Test [17] can be described thus: qHTS assay to identify small molecule antagonists of the estrogen receptor beta (ER-beta) signaling pathway - cell viability counter screen (AID 1259382). Also: series mostly up to about 92 µM; nearly all actives have a fitted effect of over 55% in size. The method in brief:
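HEK293T ER-beta-UAS-bla, 2% charcoal-stripped FBS; compounds + 1nM E2 16 hr 37C; CellTiter-Glo luminescence, 30 min RT.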

For test [18], the target named is Estrogen receptor (Homo sapiens) (UniProt P03372). Kind of test: qHTS assay to identify small molecule agonists of the estrogen receptor alpha (ER-alpha) signaling pathway in the presence of an antagonist (AID 1259383; calls by dose curve; also: top concentration of the series differs between compounds; nearly all actives have a fitted effect of over 15% in size). An outline of the steps: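 ER-alpha agonism measured under antagonist challenge: 10.0nM ICI-182,780 (final) plus compound, 15 concentrations, 22hr, VM7Luc4E2 ERE-luciferase cells. Read by luminescence.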
Chain of Estrogen receptor (Homo sapiens) (P03372 whole entry, looked up): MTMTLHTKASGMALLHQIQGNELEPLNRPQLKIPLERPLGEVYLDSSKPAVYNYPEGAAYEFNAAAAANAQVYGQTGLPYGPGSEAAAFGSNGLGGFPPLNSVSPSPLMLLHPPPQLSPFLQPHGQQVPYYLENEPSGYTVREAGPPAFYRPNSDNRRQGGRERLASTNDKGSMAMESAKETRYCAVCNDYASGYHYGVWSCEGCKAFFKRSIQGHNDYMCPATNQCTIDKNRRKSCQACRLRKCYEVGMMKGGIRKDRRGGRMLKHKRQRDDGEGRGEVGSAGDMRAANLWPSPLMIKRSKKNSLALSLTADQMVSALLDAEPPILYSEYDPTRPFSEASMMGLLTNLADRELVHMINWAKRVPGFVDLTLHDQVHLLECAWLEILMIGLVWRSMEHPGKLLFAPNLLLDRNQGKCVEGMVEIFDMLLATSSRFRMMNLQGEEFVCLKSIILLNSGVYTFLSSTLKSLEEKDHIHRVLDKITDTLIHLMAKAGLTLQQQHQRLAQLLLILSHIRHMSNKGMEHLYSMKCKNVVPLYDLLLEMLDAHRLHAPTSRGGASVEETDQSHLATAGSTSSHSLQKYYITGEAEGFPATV

Test [19] can be described thus: qHTS assay to identify small molecule antagonists of the progesterone receptor (PR) signaling pathway - cell viability counter screen (AID 1346798). Also: series mostly up to about 92 µM; nearly all actives have a fitted effect of over 50% in size. An outline of the steps: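 Luminescence readout (CellTiter-Glo, 30 min, RT) of viability in PR-UAS-bla HEK293T cells exposed to compound and R5020 agonist for 16 hr at 37C, 5% CO2; run in the same wells as the beta-lactamase reporter read.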

Test [20] in a line: qHTS assay to identify small molecule agonists of the progesterone receptor (PR) signaling pathway - cell viability counter screen (AID 1346799; calls by dose curve; also: nearly all actives have a fitted effect of over 45% in size; also: potency is read from the fitted curve at half-maximal effect). The method in brief: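 HEK293T PR-UAS-bla, 3,000 cells/well, 2% charcoal-stripped FBS; 6 h settle, compound 16 h at 37C/5% CO2; LiveBLAzer 2 h RT, then CellTiter-Glo 30 min RT, luminescence read.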

Chain of Thyrotropin-releasing hormone receptor (Homo sapiens) (P34981 whole entry, looked up): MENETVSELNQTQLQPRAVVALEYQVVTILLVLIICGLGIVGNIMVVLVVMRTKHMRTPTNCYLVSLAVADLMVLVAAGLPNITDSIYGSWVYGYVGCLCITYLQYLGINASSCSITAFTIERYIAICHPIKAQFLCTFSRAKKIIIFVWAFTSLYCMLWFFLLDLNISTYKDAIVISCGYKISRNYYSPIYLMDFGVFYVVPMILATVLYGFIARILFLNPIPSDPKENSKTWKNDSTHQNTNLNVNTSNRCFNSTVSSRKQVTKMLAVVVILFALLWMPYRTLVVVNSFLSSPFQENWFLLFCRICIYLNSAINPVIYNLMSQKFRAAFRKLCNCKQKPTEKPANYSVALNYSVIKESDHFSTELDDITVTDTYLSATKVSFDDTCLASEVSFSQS
Chain of Estrogen receptor beta (Homo sapiens) (Q92731 whole entry, looked up): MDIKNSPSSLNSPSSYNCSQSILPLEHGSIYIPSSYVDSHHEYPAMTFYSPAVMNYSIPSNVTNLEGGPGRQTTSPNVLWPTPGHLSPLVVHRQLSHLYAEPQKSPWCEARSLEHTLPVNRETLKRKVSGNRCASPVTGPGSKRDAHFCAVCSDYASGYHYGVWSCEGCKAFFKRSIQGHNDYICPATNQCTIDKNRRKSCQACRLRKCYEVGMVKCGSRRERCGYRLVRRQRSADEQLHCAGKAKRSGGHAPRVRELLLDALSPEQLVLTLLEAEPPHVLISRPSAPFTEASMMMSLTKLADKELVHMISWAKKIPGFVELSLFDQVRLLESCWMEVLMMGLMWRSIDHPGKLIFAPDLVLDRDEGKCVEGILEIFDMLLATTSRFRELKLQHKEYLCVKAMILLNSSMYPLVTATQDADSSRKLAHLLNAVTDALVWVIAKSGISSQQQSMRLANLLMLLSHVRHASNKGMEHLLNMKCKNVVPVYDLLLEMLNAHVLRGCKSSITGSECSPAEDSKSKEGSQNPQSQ
Chain of Progesterone receptor (Homo sapiens) (P06401 whole entry, looked up): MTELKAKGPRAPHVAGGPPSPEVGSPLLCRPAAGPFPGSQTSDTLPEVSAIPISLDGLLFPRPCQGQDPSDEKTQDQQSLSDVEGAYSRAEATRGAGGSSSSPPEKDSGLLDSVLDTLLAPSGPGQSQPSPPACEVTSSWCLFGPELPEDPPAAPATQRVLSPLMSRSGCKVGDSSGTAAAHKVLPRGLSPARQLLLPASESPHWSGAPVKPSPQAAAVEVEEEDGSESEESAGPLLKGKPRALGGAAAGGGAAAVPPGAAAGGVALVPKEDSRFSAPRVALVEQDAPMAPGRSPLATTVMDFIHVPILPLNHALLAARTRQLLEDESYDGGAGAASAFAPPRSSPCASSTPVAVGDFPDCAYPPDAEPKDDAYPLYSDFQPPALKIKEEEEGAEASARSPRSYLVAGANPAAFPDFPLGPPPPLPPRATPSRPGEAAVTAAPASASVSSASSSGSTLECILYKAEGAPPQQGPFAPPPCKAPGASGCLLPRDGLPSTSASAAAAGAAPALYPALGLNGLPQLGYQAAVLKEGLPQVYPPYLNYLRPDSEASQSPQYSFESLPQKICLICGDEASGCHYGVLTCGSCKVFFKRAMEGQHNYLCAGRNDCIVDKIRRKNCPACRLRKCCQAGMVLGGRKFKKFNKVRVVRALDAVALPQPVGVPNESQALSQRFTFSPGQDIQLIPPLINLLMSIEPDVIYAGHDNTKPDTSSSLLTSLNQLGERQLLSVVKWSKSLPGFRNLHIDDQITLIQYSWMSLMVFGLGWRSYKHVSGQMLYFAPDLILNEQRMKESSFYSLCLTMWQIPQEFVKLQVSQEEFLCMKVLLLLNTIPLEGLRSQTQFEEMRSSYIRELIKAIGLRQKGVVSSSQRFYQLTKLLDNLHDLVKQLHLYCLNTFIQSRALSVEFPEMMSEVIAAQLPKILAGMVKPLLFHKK
Chain of Thyrotropin receptor (Homo sapiens) (P16473 whole entry, looked up): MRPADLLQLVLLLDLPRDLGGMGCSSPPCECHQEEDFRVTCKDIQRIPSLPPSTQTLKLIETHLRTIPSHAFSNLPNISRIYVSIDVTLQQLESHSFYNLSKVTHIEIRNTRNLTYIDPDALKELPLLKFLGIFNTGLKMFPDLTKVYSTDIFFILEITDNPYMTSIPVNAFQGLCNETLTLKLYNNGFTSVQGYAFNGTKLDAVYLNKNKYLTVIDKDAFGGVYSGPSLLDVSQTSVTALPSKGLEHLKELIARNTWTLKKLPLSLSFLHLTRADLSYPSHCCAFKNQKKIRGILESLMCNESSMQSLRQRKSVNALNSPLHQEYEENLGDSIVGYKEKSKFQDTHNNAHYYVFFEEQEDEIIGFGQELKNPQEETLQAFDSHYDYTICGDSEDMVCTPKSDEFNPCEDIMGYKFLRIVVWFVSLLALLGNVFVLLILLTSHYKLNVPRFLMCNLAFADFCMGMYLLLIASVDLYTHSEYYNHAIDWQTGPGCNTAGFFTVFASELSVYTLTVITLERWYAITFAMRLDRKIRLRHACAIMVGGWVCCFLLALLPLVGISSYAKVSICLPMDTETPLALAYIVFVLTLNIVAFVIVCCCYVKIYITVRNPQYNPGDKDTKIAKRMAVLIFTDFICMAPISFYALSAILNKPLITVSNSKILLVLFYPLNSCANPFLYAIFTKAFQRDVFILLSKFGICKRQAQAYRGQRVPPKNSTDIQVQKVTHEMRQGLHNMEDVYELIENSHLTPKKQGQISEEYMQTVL

Regarding `CCOCCOCCO`, the Potency result in test [1], in test [2], in test [3], in test [4], in test [7] and in test [8] was “inactive” throughout. Also, the Potency entry in test [9], in test [10], in test [11], in test [12] and in [14] was “inactive” each time. The result in test [5], in test [6] and in test [13] was inactive.
As to `Cc1c(C(N)=O)cc([N+](=O)[O-])cc1[N+](=O)[O-]`, the Potency result in [2], in test [15], in test [16], in test [3], in test [4] and in test [17] was “inactive” throughout. The Potency result in test [18], in [7], in [8], in test [9], in test [10] and in [19] was “inactive” throughout. Further, in [12], the Potency result was “inactive”. In addition, the call in test [6] and in test [13] was inactive.
For the compound `Nc1ncn([C@@H]2O[C@H](CO)[C@@H](O)[C@H]2O)c(=O)n1`, the Potency entry in test [1], in test [17], in test [18], in test [7], in test [8] and in [19] was “inactive” throughout. The Potency entry in [20], in test [11], in [12] and in test [14] was “inactive” each time. For the same compound, the figures for the Potency in [2] and in test [4] were 13.7 µM (active) and 5.45 µM (active), respectively. Moreover, the result in test [5], in test [6] and in [13] was inactive.
For the compound `CC(CCC(=O)O)(c1ccc(O)cc1)c1ccc(O)cc1`, the Potency entry in test [1], in test [2], in test [15], in [3], in test [4] and in test [18] was “inactive” each time. Moreover, the Potency entry in [7], in [8], in test [9], in test [10], in test [11] and in test [12] was “inactive” each time. The Potency result in [14] was “inactive”. The compound was classed as inactive in [6] and in test [13].
Turning to `CN(C)CCN(Cc1cccs1)c1ccccn1`, the Potency entry in test [1], in test [2], in [3], in [4], in test [17] and in test [18] was “inactive” throughout. Also, the Potency result in test [7], in test [8], in [9], in test [10], in test [19] and in test [11] was “inactive” each time. In addition, in test [12], the Potency result was “inactive”. The call in [6] and in test [13] was inactive.
`c1ccc2sc(SSN3CCOCC3)nc2c1`: the Potency result in [1], in test [3], in test [8], in [9], in test [19] and in [11] was “inactive” throughout. In addition, the Potency result in test [12] and in test [14] was “inactive” throughout. Also, the Potency in test [2] is 9.67 µM (active); in [4] it was 30.6 µM (active). Further, the call in test [6] and in test [13] was inactive.
On to `OC[C@H]1O[C@@H]2O[C@H]3[C@H](O)[C@@H](O)[C@@H](O[C@H]4[C@H](O)[C@@H](O)[C@@H](O[C@H]5[C@H](O)[C@@H](O)[C@@H](O[C@H]6[C@H](O)[C@@H](O)[C@@H](O[C@H]7[C@H](O)[C@@H](O)[C@@H](O[C@H]8[C@H](O)[C@@H](O)[C@@H](O[C@H]1[C@H](O)[C@H]2O)O[C@@H]8CO)O[C@@H]7CO)O[C@@H]6CO)O[C@@H]5CO)O[C@@H]4CO)O[C@@H]3CO`, for which the Potency result in test [1], in test [2], in [3], in [17], in [7] and in [8] was “inactive” each time. Also, the Potency result in test [9], in [10], in [11], in test [12] and in test [14] was “inactive” each time. Also, the Potency in [4] was 61.3 µM (active) and inactive; in test [20] it was 24.4 µM (active) and inactive. Besides, the compound was called inactive in [6] and in test [13].
Take `O=CCc1ccccc1`: the Potency result in test [1], in test [3], in [4], in test [7], in [8] and in [9] was “inactive” each time. Also, the Potency result in test [10], in [19], in [11], in test [12] and in [14] was “inactive” each time. For the same compound, the call in test [6] and in test [13] was inactive.
